FBPA Giardia inh = inhibitors of Giardia lamblia fructose-1,6-bisphosphate aldolase; A8B2U2; purified Giardia FBPA; Potency, µM (highest dose often 59.6 µM), most hits filed as inhibitors; hit rate 0.71% among 290,000; AID 2451; also: nearly all actives have a fitted effect of over 55% in size
Target sequence (A8B2U2 whole entry, looked up): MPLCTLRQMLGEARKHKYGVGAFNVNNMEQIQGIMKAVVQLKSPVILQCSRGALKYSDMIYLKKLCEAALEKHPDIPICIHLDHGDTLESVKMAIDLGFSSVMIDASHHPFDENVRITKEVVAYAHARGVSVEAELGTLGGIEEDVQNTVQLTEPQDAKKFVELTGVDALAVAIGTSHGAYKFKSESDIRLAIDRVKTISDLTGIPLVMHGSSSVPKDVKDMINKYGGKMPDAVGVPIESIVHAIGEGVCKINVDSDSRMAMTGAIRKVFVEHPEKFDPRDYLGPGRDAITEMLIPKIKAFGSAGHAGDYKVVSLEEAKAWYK
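Giardia FBPA (40 nM reagent) was preincubated 10 min at RT with compound (up to 57.5 uM final), then substrate plus GAPDH/TPI/NAD/arsenate coupling system with diaphorase/resazurin was added; resorufin fluorescence (525/598 nm) was read after 20 min.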
Pf growth 48h = inhibits P. falciparum growth in the first generation, 48 h. AID 504832. Potency, µM (doses to about 28.7 µM), actives largely listed as inhibitors. P. falciparum luciferase growth in erythrocytes, 48 h. hit rate 5.9% among 310,000
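Firefly luciferase activity from engineered P. falciparum reports growth; inhibitors lower the luminescent signal. Cultures contained 2% hematocrit erythrocytes at 0.1% final parasitemia.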
Pf growth 96h = P. falciparum growth inhibition at 96 hour, primary screen for plastid delayed-death inhibitors. hit rate 6.9% among 320,000. Potency, µM (series often up to 28.7 µM), most hits filed as inhibitors. P. falciparum luciferase reporter growth, 96 h
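Plates of compound plus infected erythrocytes (2% hematocrit, 0.05% parasitemia final) incubate 96 hours, 37 C, 5% CO2. Detection reagent added; reduced luminescence from the parasites' luciferase reporter flags inhibition.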
Shiga toxin inh = Shiga toxin inhibition; Vero cells, Shiga toxin protein synthesis inhibition reporter; hit rate 9.2% among 290,000; inhibition, % at 38.7 µM; AID 2315; in the data active = inhibition mostly above about 28%, no sharp cut-off; inactive = mostly below about 43%
NS1 function inh = inhibitors of influenza NS1 protein function. hit rate 0.4% among 270,000. AID 2326. Potency, µM (highest dose often 46.1 µM); calls by dose curve; also: actives are rising curves; nearly all actives have a fitted effect of over 50% in size
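S. cerevisiae expressing influenza A NS1, grown in glucose, washed, then diluted 1:100 into pH 6.0 -URA galactose medium with 23 nl compound. Growth recovery read as OD600; NS1-free strain serves as control.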
CHX counter = counter-screen for Shiga toxin inhibitors: cycloheximide protein synthesis inhibition. cell reporter, cycloheximide protein synthesis inhibition counterscreen. max response, %. hit rate 12% among 300,000. AID 2314; in the data active = max response mostly above about 13%, no sharp cut-off; inactive = mostly below about 14%; also: read at 38.3 µM for the half of the compounds with a filed dose
A number is an active result; i = inactive; ? = inconclusive; nt = no result given. Rows were chosen to be rich in hits. Some 21% of all compounds tested hit in one or more screens of this group. Unless noted, calls follow the shape of the dose curve; as a rule, active = well fitted curve in the direction sought with a large enough effect; inconclusive = small, poorly fitted or top-dose-only effect, or another doubt; inactive = no such curve, though single readings can be large; an effect the other way counts as inactive or inconclusive.

SMILES	FBPA Giardia inh	Pf growth 48h	Pf growth 96h	Shiga toxin inh	NS1 function inh	CHX counter
CC(NNC(=O)c1ccccc1)c1ccccc1 (stereo not given)	nt	i	i	nt	nt	nt
COc1cc2c(cc1OC)C(C(=O)NCCC(C)C)C1CCCCN1C2=O (stereo not given)	i	i	?	i	i	i
Nc1nonc1-c1nc2ccccc2n1CC(=O)Nc1ccccc1	i	i	i	i	?	i
Cc1ccc(C(=O)Nc2nc3ccccc3n2CCN2CCCC2)cc1	i	?	nt	103.6	i	38.2
Cc1ccc(S(=O)(=O)N(C)C)cc1NC(=O)c1ccc2ccccc2n1	i	i	?	i	i	37
CCCCCCCOC1(c2ccccc2)OC(=O)c2ccccc21 (stereo not given)	i	?	6.57µM	i	i	i
COc1cccc(CNc2nnnn2C)c1	i	i	i	i	i	i
NC(=O)[C@@H]1CC2(CC(c3cccc(NC(=O)COc4ccc(Cl)cc4)c3)=NO2)CN1C(=O)c1ccccc1 (stereo not given in full)	i	10.4µM	13.1µM	i	i	i
Cc1ccc(C(=O)COC(=O)c2cc(Cl)nc3ccccc23)cc1C	i	?	i	i	i	i
CC1=C(C(=O)OC2CCCC2)C(c2coc3ccccc3c2=O)C2=C(CC(C)(C)CC2=O)N1 (stereo not given)	i	4.15µM	?	i	i	i
COc1ccc(/C=N/Nc2nc(-c3ccc(C)cc3)c(NC(C)=O)s2)cc1	i	2.3µM	4.7µM	i	i	i
c1ccc(-c2nc(-c3nccc4ccccc34)oc2-c2ccccc2)cc1	?	i	i	74	i	46
COc1ccc(S(=O)(=O)N2CCCCCC2)cc1C(=O)OCc1cccc(OC)c1OC	nt	?	i	nt	nt	nt
COCCN(C(=O)CNC(=O)c1cccs1)C(C(=O)NC1CCCCC1)c1ccco1 (stereo not given)	i	i	nt	i	i	i
CCc1ccccc1NC(=O)Nc1ccc2c(c1)OCO2	i	i	i	i	i	34.7
CC(C)(C)c1nnc(SCC(=O)c2ccccc2)n(N)c1=O	i	i	i	63.5	?	56.8
COc1ccc(CCNC(=O)CN2C(=O)NC(C)(c3ccc([N+](=O)[O-])cc3)C2=O)cc1 (stereo not given)	i	?	i	i	i	i
O=C(Cc1ccccc1)N/N=C/c1ccc2cccc(O)c2n1	i	i	i	i	i	31.6
O=C(N/N=C/c1ccc([N+](=O)[O-])o1)c1ccc(O)cc1	?	1.7µM	1µM	i	i	i
O=c1ccc2ccccc2[nH]1	?	nt	nt	i	nt	i
COc1cc(C(=O)NCC(c2cccnc2)N2CCN(c3ccccc3)CC2)cc(OC)c1OC (stereo not given)	i	13µM	?	i	i	i
O=C1NCCC/C1=N/Nc1cc(F)ccc1F	i	i	i	42	i	36
COc1ccccc1N(CC(=O)NC1CCCCC1)C(=O)c1cnn(C(C)C)c1	i	?	?	i	i	i
O=C(NCc1ccco1)/C(=C\c1cccs1)NC(=O)c1ccsc1	i	i	i	i	i	i
CC(C)(C)c1ccc(-c2noc(-c3ccno3)n2)cc1	i	i	i	82	i	51
SMILES	FBPA Giardia inh	Pf growth 48h	Pf growth 96h	Shiga toxin inh	NS1 function inh	CHX counter
CSc1nc(/C=C2\C=Nc3ccccc32)c(O)n1C	i	?	i	117.1	i	17.3
CN1CCN(c2ncc3nc(CCc4ccccc4)c(=O)n(CCC#N)c3n2)CC1	i	nt	nt	nt	nt	nt
NC(=O)c1ccccc1OCCOc1ccc(Br)cc1	i	i	i	57	i	17
CCOc1ccc(C(C(=O)NC2CCCCC2)N(CCOC)C(=O)c2snc(C(N)=O)c2N)cc1 (stereo not given)	i	?	?	i	i	i
CC(C)(C)N(C(=O)Cn1nnc(-c2ccc(F)cc2)n1)C(C(=O)NC1CCCC1)c1ccncc1 (stereo not given)	i	?	8.3µM	i	i	i
Cn1c(=O)c2[nH]c(CCNC(=O)c3ccccc3)nc2n(C)c1=O	nt	nt	nt	nt	i	nt
CCc1cccc(NC(=O)Nc2ccc3c(c2)OCO3)c1	i	i	?	46.6	i	28.7
CNC[C@H](CC1CCCCC1)NC[C@H](Cc1ccccc1)NCCC12CC3CC(CC(C3)C1)C2	?	?	2.1µM	i	i	i
CCn1nc(/C=C/c2ccccc2)nc2c(=O)n(C)c(=O)nc1-2	i	i	12µM	i	i	i

Compound activity (PubChem BioAssay)
